# Experimental data taken from PubChem BioAssay AID488969 (Vanderbilt High Throughput Screening Facility, 2010).
# In all, about 110,000 compounds were measured (“z-score”: median about -0.1, highest 2% from about 2 on). For the sample, the highest values were picked, then their nearest neighbours and some compounds at random. Activity calls are given as the source filed them.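 Rule for the calls: active = z-score in the third read window above 3 or below -3; inactive = the rest.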
# Target: Metabotropic glutamate receptor 8 (Rattus norvegicus) (UniProt P70579)
# Experiment: mGluR8 Gi/Go-coupled signaling modulation – cell-based, rat, thallium flux, HTS, primary screen (AID 488969)
# Conditions: HEK293 rat mGluR8, GIRK (G protein-gated inwardly rectifying potassium channel) thallium flux, FluoZin2; at 10 µM; stronger effect = higher value; submaximal glutamate (EC20) added with thallium
# Chain of Metabotropic glutamate receptor 8 (Rattus norvegicus) (P70579 whole entry, looked up): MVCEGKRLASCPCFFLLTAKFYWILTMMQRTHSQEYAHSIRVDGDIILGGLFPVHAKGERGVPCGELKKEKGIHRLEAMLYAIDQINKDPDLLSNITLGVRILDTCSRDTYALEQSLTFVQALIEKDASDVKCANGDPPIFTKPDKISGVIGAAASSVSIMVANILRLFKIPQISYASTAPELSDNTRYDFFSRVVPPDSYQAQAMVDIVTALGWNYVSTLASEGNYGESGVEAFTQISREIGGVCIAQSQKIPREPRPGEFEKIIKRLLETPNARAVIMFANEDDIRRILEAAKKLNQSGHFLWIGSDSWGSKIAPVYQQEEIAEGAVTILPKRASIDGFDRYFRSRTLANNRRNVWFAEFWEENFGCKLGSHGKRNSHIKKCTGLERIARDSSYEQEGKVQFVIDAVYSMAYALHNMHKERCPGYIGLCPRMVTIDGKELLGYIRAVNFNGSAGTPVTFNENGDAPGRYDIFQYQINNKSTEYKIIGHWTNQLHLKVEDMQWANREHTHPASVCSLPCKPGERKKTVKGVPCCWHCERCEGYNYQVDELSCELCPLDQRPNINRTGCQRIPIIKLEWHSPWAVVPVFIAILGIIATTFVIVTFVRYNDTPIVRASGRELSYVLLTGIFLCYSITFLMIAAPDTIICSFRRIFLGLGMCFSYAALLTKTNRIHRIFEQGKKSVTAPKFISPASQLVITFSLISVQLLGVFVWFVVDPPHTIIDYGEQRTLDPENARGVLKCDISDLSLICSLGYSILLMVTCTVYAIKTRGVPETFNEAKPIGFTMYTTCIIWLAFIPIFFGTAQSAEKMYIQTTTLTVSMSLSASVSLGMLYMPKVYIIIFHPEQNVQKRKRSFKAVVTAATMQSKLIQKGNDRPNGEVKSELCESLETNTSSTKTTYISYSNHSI
row,Compound,z-score
1,COc1cc(C(=O)CSc2nncn2C)cc(OC)c1OC,-0.245
2,COC(=O)COc1cc(Br)c(/C=C2/SC(=O)N(CC(=O)N3CCCC3)C2=O)cc1OC,0.0962
3,Cc1cccc2sc(NC(=O)CSCc3ccccc3)nc12,0.801
4,COc1ccc(Br)cc1CNC(=O)C1CCN(S(=O)(=O)N2CCCCC2)CC1,-0.52
5,O=c1[nH]cnc2scc(-c3ccc(-c4ccccc4)cc3)c12,0.454
6,Oc1ccc(N=Nc2c(O)ccc3ccccc23)cc1,-0.0552
7,Cn1c(=O)c2[nH]c(-c3cccnc3)nc2n(C)c1=O,0.366
8,Cn1c(O)c(C=NCC2CCNCC2)c(=O)n(C)c1=O,0.695
9,COc1cc(-c2nnc(SCC(=O)N3CCCC3)o2)cc(OC)c1OC,2.2
10,C/C(=N\NS(=O)(=O)c1ccc(C)cc1)c1ccc(Br)s1,-0.207
11,CC1Cc2ccccc2N1C(=S)Nc1ccc(S(N)(=O)=O)cc1 (stereo unspecified),0.0257
12,Cc1csc(NC(=O)C(Cc2ccccc2)n2cccc2)n1 (stereo unspecified),5.2 (active)
13,Cc1ccc2nc(SCC(=O)N3CCOCC3)[nH]c2c1,0.844
14,C=CCNC(=S)Nc1ccc(Br)cc1F,-0.377
15,CC1CCCCN1CC(=O)NC(=O)NCc1ccccc1 (stereo unspecified),-0.261
16,N#CCCN(Cc1cccnc1)C(=O)Nc1ccccc1,-0.271
17,CCOC(=O)c1cnc2cc3c(cn2c1=O)CCCC3,0.699
18,Cn1cccc1C(=O)N1CCN(c2cccc(C(F)(F)F)c2)CC1,-0.386
19,Nc1nc(CN2CCC(Cc3ccccc3)CC2)nc(Nc2ccccc2)n1,2.39
20,Cc1ccc2oc(-c3cccc(NC(=S)NC(=O)/C=C/c4ccco4)c3)nc2c1,-0.494
21,O=C(Cn1nc(Cl)nc1Cl)c1cc2ccccc2oc1=O,-0.931

row,Compound,z-score
1,Cc1ccc2nc3sc(C(=O)N4CCCc5ccccc54)c(N)c3cc2c1,0.484
2,C/C(=N/NC(=O)c1ccc2c(c1)OCO2)c1ccc(NC(=O)C(F)(F)F)cc1,-0.151
3,C=C(C)CNC(=S)N/N=C(\C)c1ccc(-n2ccnc2)cc1,-0.342
4,COc1cc2cnc(Cl)nc2cc1OC,-0.182
5,CCOC(=O)Cc1csc(SCC(=O)Nc2cccc(Cl)c2)n1,0.368
6,O=C(Cn1c(SCc2ccccc2)nc2ccccc21)N1CCOCC1,-0.096
7,CC1CCCN(C(=O)CSc2nnc3n(C4CCCC4)c(=O)c4ccccc4n23)C1 (stereo unspecified),-0.217
8,CCOC(=O)CCCCC(=O)c1[nH]c(=O)[nH]c1CSCCO,0.565
9,COCCOC(=O)C(C#N)c1nc2ccccc2nc1N1CCCC1 (stereo unspecified),-0.268
10,Cc1ccc(/C=N/NC(=O)c2cccc([N+](=O)[O-])c2)o1,-0.121
11,CCc1nc(C)cn1S(=O)(=O)c1cc(C)c(OC)cc1C,0.289
12,CC(=O)N1CCN(c2ccc(NCc3ccc(C(C)C)cc3)cc2)CC1,2.03
13,Cc1cccc(C(=O)Nc2nnc(-c3ccco3)o2)c1,0.11
14,Cn1c(-c2sc3cc(C(F)(F)F)cnc3c2-c2ccccc2)n[nH]c1=S,1.26
15,CSc1ccc(/C=c2\s/c(=C\C(=O)C(C)(C)C)n(CC(=O)NCCC3=CCCCC3)c2=O)cc1,-0.0802
16,CC(C)CCn1c(C(C)O)nc2ccccc21 (stereo unspecified),-0.257
17,C=CCn1c(=N)n(CC(=O)c2ccc(Br)s2)c2ccccc21,-1.22
18,Cn1c(NC(=O)Cc2ccc(F)cc2)cc(=O)n(C)c1=O,2.79
19,OCCCCCN=c1cc(-c2ccccc2)oc2ccc(Cl)cc12,-0.493
20,CON(c1nc(N(C)C)nc(N(C)C)n1)S(=O)(=O)c1ccccc1Cl,-0.678
21,CCn1c(-c2csc(-c3ccccc3)n2)n[nH]c1=S,0.398

row,Compound,z-score
1,COC(=O)CCSc1cc(NCCOC(C)=O)c([N+](=O)[O-])c2nonc12,-0.0935
2,CCN(CCCNC(=O)CCNC(=O)Cn1cnc2ccccc2c1=O)c1ccccc1,0.554
3,O=C(C1CCCN(S(=O)(=O)c2cccc3cccnc23)C1)N1CCc2ccccc21 (stereo unspecified),-1.2
4,Cc1ccc(-n2nc(CN3CCOCC3)c(-c3ccccc3)c2N)c(C)c1,-0.0359
5,COc1ccccc1-n1c(CNC(=O)COc2ccccc2)n[nH]c1=S,2.71
6,S=C(Nc1ccccc1)Nc1nc2ccccc2n1CCOc1ccc(Br)cc1,1.24
7,CN(C(=O)c1ccc(C(=O)N(C)C2CCCCC2)cc1)C1CCCCC1,0.244
8,Cc1ccc(-n2[nH]c(C)c(C=Nc3cc(C)ccn3)c2=O)cc1,10.6 (active)
9,COc1cccc(CNC(=O)Cc2nc3nc(C)cc(C)n3n2)c1,-0.187
10,O=Cc1cccn1Cc1ccc(Cl)cc1Cl,-0.152
11,O=C(NC(=S)Nc1ccc2[nH]ncc2c1)c1ccccc1,-0.139
12,CS(=O)(=O)N1CCN(c2ccccc2NC(=O)c2ccco2)CC1,-0.175
13,O=C(/C=C/c1ccc(Br)cc1)c1ccco1,-0.0794
14,S=C(NC12CC3CC(CC(C3)C1)C2)N1CCCC1,-0.0857
15,Cc1ccc(S(=O)(=O)NCCSCc2ccccc2)cc1,-0.24
16,CCCS(=O)(=O)N1CCCC(c2nc(-c3ccc(OC)cc3)no2)C1 (stereo unspecified),0.0798
17,COc1cc(C)c(S(=O)(=O)N2CCOCC2)cc1C(C)C,0.397
18,O=C(O)C1C2C=CC(C2)C1C(=O)NCCc1cccc(Cl)c1 (stereo unspecified),6.03 (active)
19,CC(Oc1ccc(Cl)cc1)C(=O)N/N=C/c1ccsc1 (stereo unspecified),11.6 (active)
20,CCOC(=O)C/C(C)=N/NC(=O)COc1ccccc1C,0.0596
21,CCOC(=O)CSc1n[nH]c(NC(=O)c2ccccc2)n1,0.788

row,Compound,z-score
1,O=S(=O)(Nc1ncccn1)c1ccc(Nc2ncnc3ccccc23)cc1,0.439
2,O=C(NC(=S)NCC1CCCO1)c1ccc([N+](=O)[O-])cc1 (stereo unspecified),-0.067
3,CSc1cccc(NC(=O)CN(c2cccc(C)c2)S(C)(=O)=O)c1,0.00929
4,Cc1ccc2c(c1)C(=O)CCN2,0.498
5,CCOC(=O)c1cc(-c2ccccc2)sc1NC(=O)c1ccc(OC)cc1,-0.199
6,CC(CC(=O)Nc1ccncc1)c1ccccc1 (stereo unspecified),0.044
7,COC(=O)c1c(NC(=O)CN2CCN(S(=O)(=O)c3ccccc3)CC2)sc2c1CCC(C)C2 (stereo unspecified),-0.486
8,Oc1cccc(NC(=S)Nc2cccnc2)c1,-0.756
9,CCCn1c(=N)n(CC(O)COc2cccc(C)c2)c2ccccc21 (stereo unspecified),3.74 (active)
10,Cc1cc(C)c2nc(NC(=O)c3cc(C)on3)sc2c1,12 (active)
11,CCC(CC)c1nnc(NC(=O)C2COc3ccccc3O2)s1 (stereo unspecified),3.82 (active)
12,CCCC(C(=O)c1ccccc1)n1cncn1 (stereo unspecified),-0.313
13,COc1cc(OC)cc(-c2nnc(Nc3nc4c(F)cccc4s3)o2)c1,9.94 (active)
14,CCC1CCCN1Cn1cnc2c([nH]c3ccc(OC)cc32)c1=O (stereo unspecified),6.77 (active)
15,COc1c(Cl)cc(Cl)cc1CNCCNCC(C)O (stereo unspecified),3.74 (active)
16,Cc1noc(C)c1C(=O)N1CCc2ccccc2C1,1.98
17,O=C(COc1cccc2ccccc12)NNC(=O)CSCCO,-0.199
18,CCCCCNc1nc(NCCCO)c(C#N)c2c1CN(C)CC2,-0.528
